The campaign covered roughly 69,000 compounds. About 8,600 (12%) showed an effect of 50% or more. Only a selection was taken, and strong results are over-represented in it overall.
test system: Plasmodium berghei; experiment: Screen against P. berghei liver stage (PbLuc), transformed with Luciferase, at 10uM; type: functional, HepG2; details: tested at 10 uM

Structure (SMILES)	INHIBITION
CS(=O)(=O)N1CCC(NC(=O)COc2ccc(Cl)cc2)CC1	-61.4%
Cc1cnn(CC(=O)NCC2(O)CCCc3ccccc32)c1 (configuration not stated)	80.5%
COc1nonc1NCn1nc(C)cc1C	39.7%
CN1CCOC(CNC(=O)CCCc2ccccc2)C1 (configuration not stated)	-4.15%
CCC(Cn1ccnc1)n1cnc2c(C)csc2c1=O (configuration not stated)	14.9%
CC(C)C(=O)NC1CCCc2nc(N3CCOCC3)ncc21 (configuration not stated)	18.3%
N#CCCCn1cnc2c(F)cc(Br)cc2c1=O	46.4%
CC(OCC1CC1)C(=O)Nc1ncn(CC(=O)N2CCCCCC2)n1 (configuration not stated)	51.7%
CC(C)NC(=O)N1C[C@@H]2C[C@H](C(=O)N3CCCC3)[C@H](C1)O2	43.9%
COCCCNC(=O)Cc1cc(-c2ccc3c(c2)OCO3)on1	65.7%
CCCc1cc(=O)[nH]c(-n2nc(-c3cccs3)cc2N)n1	83.8%
Cc1ccc(CNc2cc3c(cc2Cl)NC(=O)CO3)cc1C	56%
O=C(O)c1csc(S(=O)(=O)N2CCCc3ccc(F)cc32)c1	-9.67%
CC(CNC(=O)N(C)Cc1ccco1)N1CCc2sccc2C1 (configuration not stated)	11.4%
CN(C)CC1CN(c2cnc3ccccc3n2)CCO1 (configuration not stated)	38.8%
c1csc(CN2Cc3nccn3CC(Cn3cncn3)C2)n1 (configuration not stated)	28.5%
c1ccc(OCc2nnc3n2CCN(Cc2ccco2)C3)nc1	24.9%
O=C(NCc1ccccc1)c1nn(C2CCS(=O)(=O)C2)c2c1CCCC2 (configuration not stated)	20.1%
Cc1ccc(=O)n(CC2(O)CCN(Cc3ccoc3)CC2)n1	-59.9%

Structure (SMILES)	INHIBITION
COc1ccc(CNCc2ccnc(N3CCCC3)c2)c(OC)c1	41.45%
Cc1ncsc1C(=O)NCc1ccnc(N2CCN(C)CC2)c1	12.85%
O=C(Cc1ccc(Cl)cc1)N[C@@H]1CCC[C@@H](O)[C@@H]1O	14.21%
CC(=O)NC1CCN(c2cnc(C3CCNCC3)cn2)CC1	18.3%
Cc1cn[nH]c1C1COCCN1C(=O)c1ccc2c(c1)CCCC2 (configuration not stated)	-6.88%
CCc1nnc2n1CCN(C(=O)c1cnn(C)c1C1CC1)C2	53.9%
Cc1nnc2n1CCN(Cc1csc(CC(=O)N(C)C)n1)C2	16.7%
CCCN(Cc1ccccc1O)C(=O)Nc1cnn(CCOC)c1	59.7%
CCCn1ncc(C(=O)N2CCCC(OCc3ccccn3)C2)c1C (configuration not stated)	-38.6%
COc1c(C2CCCN2C(=O)c2ccc3[nH]cnc3c2)c(C)nn1C (configuration not stated)	-2.19%
COc1ccc(CC(=O)Nc2ccc3ncn(C(C)C)c(=O)c3c2)cc1	21.2%
CNc1cc(C2CCCN2C(=O)c2ccc(=O)[nH]n2)ccn1 (configuration not stated)	-7.66%
O=C(c1ccsc1)N1CCO[C@@H]2CN(Cc3ccco3)CC[C@@H]2C1	44.8%
Cc1ccc2c(n1)N(CCn1cccn1)CCN(S(C)(=O)=O)C2	-73.5%
Cc1nc(CC(=O)N2CCC(c3ccn4nccc4n3)CC2)cs1	23.9%
Cc1cc(CN2CC[C@H]3C(=O)N(c4cccnc4)CCO[C@H]3C2)no1	53.2%
CCSc1ccccc1C(=O)NCC1CCN(Cc2ccsc2)CC1	13.6%
COc1ncccc1CN1CCC2(CCCN2S(C)(=O)=O)CC1	45.2%
